The results in this text go back to paper PMC11006913.

What all share (test): PBM; 200 nM protein, PBS
Common to all, as to details: dsDNA, one strand shown

Assay [1] addresses HOXB9 (Homo sapiens, UniProt P17482 171-250, T197M).
The target of assay [2] is HOXC9 (Homo sapiens, UniProt P31274 178-260, K195R).
Assay [3] concerns the target HOXC10 (Homo sapiens, UniProt Q9NYD6 254-340).
Assay [4] has as its target HOXB9 (Homo sapiens, UniProt P17482 171-250).
Assay [5] concerns the target HOXC9 (Homo sapiens, UniProt P31274 178-260).
The target in assay [6] is HOXD13 (Homo sapiens, UniProt P35453 263-343, T313R).
Chain of HOXD13 (Homo sapiens, UniProt P35453 263-343, T313R) (P35453 263-343 T313R): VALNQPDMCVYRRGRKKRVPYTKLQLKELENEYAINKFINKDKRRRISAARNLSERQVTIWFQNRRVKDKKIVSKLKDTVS
For assay [7], the target named is HOXC9 (Homo sapiens, UniProt P31274 178-260, R193K).
Chain of HOXC9 (Homo sapiens, UniProt P31274 178-260, R193K) (P31274 178-260 R193K): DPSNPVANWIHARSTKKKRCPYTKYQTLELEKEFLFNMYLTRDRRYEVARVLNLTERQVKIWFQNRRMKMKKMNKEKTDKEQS
For assay [8], the target named is HOXD13 (Homo sapiens, UniProt P35453 263-343).
Chain of HOXD13 (Homo sapiens, UniProt P35453 263-343) (P35453 263-343): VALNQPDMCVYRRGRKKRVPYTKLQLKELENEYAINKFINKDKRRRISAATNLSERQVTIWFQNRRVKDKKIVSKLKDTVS
Assay [9] has as its target HOXC10 (Homo sapiens, UniProt Q9NYD6 254-340, K271E).
In assay [10] the target is HOXD13 (Homo sapiens, UniProt P35453 263-343, T313A).
Chain of HOXD13 (Homo sapiens, UniProt P35453 263-343, T313A) (P35453 263-343 T313A): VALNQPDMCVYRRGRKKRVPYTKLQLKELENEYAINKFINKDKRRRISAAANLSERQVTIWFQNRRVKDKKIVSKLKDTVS
The target in assay [11] is HOXB9 (Homo sapiens, UniProt P17482 171-250, R186Q).
Chain of HOXB9 (Homo sapiens, UniProt P17482 171-250, R186Q) (P17482 171-250 R186Q): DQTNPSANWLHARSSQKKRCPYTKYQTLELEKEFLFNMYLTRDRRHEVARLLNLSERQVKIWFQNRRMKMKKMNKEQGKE
Assay [12] has as its target HOXC9 (Homo sapiens, UniProt P31274 178-260, R222W).
For assay [13], the target named is ALX4 (Homo sapiens, UniProt Q9H161 200-286).
Chain of ALX4 (Homo sapiens, UniProt Q9H161 200-286) (Q9H161 200-286): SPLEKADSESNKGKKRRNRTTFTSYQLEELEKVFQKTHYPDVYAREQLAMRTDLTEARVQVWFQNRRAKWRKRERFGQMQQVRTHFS
For assay [14], the target named is ALX4 (Homo sapiens, UniProt Q9H161 200-286, Q225E).
Chain of ALX4 (Homo sapiens, UniProt Q9H161 200-286, Q225E) (Q9H161 200-286 Q225E): as the sequence (Q9H161 200-286) above, with Q26E counted along it

Chain of HOXC10 (Homo sapiens, UniProt Q9NYD6 254-340, K271E) (Q9NYD6 254-340 K271E): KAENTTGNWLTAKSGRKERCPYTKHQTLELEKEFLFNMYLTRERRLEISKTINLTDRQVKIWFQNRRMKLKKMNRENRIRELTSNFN
Chain of HOXC9 (Homo sapiens, UniProt P31274 178-260, R222W) (P31274 178-260 R222W): as the sequence (P31274 178-260 R193K) above, with K16R, R45W counted along it
Chain of HOXB9 (Homo sapiens, UniProt P17482 171-250) (P17482 171-250): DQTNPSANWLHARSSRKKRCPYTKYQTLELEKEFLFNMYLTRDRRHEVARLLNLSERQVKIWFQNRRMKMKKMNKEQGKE
Chain of HOXB9 (Homo sapiens, UniProt P17482 171-250, T197M) (P17482 171-250 T197M): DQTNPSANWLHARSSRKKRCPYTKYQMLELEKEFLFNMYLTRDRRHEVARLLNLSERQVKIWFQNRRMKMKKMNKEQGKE
Chain of HOXC10 (Homo sapiens, UniProt Q9NYD6 254-340) (Q9NYD6 254-340): as the sequence (Q9NYD6 254-340 K271E) above, with E18K counted along it
Chain of HOXC9 (Homo sapiens, UniProt P31274 178-260) (P31274 178-260): as the sequence (P31274 178-260 R193K) above, with K16R counted along it
Chain of HOXC9 (Homo sapiens, UniProt P31274 178-260, K195R) (P31274 178-260 K195R): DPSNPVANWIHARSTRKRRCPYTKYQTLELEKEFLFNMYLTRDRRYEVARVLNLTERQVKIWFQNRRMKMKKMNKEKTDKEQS

For GTTTATTA, the binding signal was 9.87 upbm affinity estimate (log intensity, higher = more binding, comparable within an allelic series) in assay [1]; 12.6 upbm affinity estimate (log intensity, higher = more binding, comparable within an allelic series) in assay [2]; 12.4 upbm affinity estimate (log intensity, higher = more binding, comparable within an allelic series) in [3]; 11.7 upbm affinity estimate (log intensity, higher = more binding, comparable within an allelic series) in [4]; 12.6 upbm affinity estimate (log intensity, higher = more binding, comparable within an allelic series) in assay [5]; 11 upbm affinity estimate (log intensity, higher = more binding, comparable within an allelic series) in [6]. The binding signal was 12.6 upbm affinity estimate (log intensity, higher = more binding, comparable within an allelic series) in assay [7]; 12 upbm affinity estimate (log intensity, higher = more binding, comparable within an allelic series) in [8]; 11.6 upbm affinity estimate (log intensity, higher = more binding, comparable within an allelic series) in [9]; 11.8 upbm affinity estimate (log intensity, higher = more binding, comparable within an allelic series) in assay [10]; 11.5 upbm affinity estimate (log intensity, higher = more binding, comparable within an allelic series) in assay [11]; 11.2 upbm affinity estimate (log intensity, higher = more binding, comparable within an allelic series) in assay [12].

As for CCTTGCAG, the binding signal in assay [1] was 8.52 upbm affinity estimate (log intensity, higher = more binding, comparable within an allelic series); in [2] it was 9.62 upbm affinity estimate (log intensity, higher = more binding, comparable within an allelic series); in assay [13], 7.87 upbm affinity estimate (log intensity, higher = more binding, comparable within an allelic series); in assay [14], 8.04 upbm affinity estimate (log intensity, higher = more binding, comparable within an allelic series); in assay [4], 8.41 upbm affinity estimate (log intensity, higher = more binding, comparable within an allelic series); in assay [5] it was 9.66 upbm affinity estimate (log intensity, higher = more binding, comparable within an allelic series). Also, the binding signal in [7] was 9.67 upbm affinity estimate (log intensity, higher = more binding, comparable within an allelic series); in assay [11], 8.42 upbm affinity estimate (log intensity, higher = more binding, comparable within an allelic series); in assay [12] it was 9.74 upbm affinity estimate (log intensity, higher = more binding, comparable within an allelic series).

AATTTTAT: the binding signal in assay [1] was 9.84 upbm affinity estimate (log intensity, higher = more binding, comparable within an allelic series); in [2], 12.6 upbm affinity estimate (log intensity, higher = more binding, comparable within an allelic series); in [3] it was 12.3 upbm affinity estimate (log intensity, higher = more binding, comparable within an allelic series); in assay [4] it was 11.9 upbm affinity estimate (log intensity, higher = more binding, comparable within an allelic series); in [5], 12.7 upbm affinity estimate (log intensity, higher = more binding, comparable within an allelic series); in assay [6], 10.7 upbm affinity estimate (log intensity, higher = more binding, comparable within an allelic series). Further, the binding signal in assay [7] was 12.6 upbm affinity estimate (log intensity, higher = more binding, comparable within an allelic series); in assay [9], 11.7 upbm affinity estimate (log intensity, higher = more binding, comparable within an allelic series); in assay [11], 11.6 upbm affinity estimate (log intensity, higher = more binding, comparable within an allelic series); in assay [12] it was 11.2 upbm affinity estimate (log intensity, higher = more binding, comparable within an allelic series).

Consider GTCATAAA, for which the binding signal was 9.98 upbm affinity estimate (log intensity, higher = more binding, comparable within an allelic series) in [1]; 13.1 upbm affinity estimate (log intensity, higher = more binding, comparable within an allelic series) in [2]; 12.9 upbm affinity estimate (log intensity, higher = more binding, comparable within an allelic series) in assay [3]; 12.5 upbm affinity estimate (log intensity, higher = more binding, comparable within an allelic series) in assay [4]; 13.1 upbm affinity estimate (log intensity, higher = more binding, comparable within an allelic series) in assay [5]; 10.9 upbm affinity estimate (log intensity, higher = more binding, comparable within an allelic series) in [6]. Moreover, the binding signal is 13.1 upbm affinity estimate (log intensity, higher = more binding, comparable within an allelic series) in assay [7]; 12.1 upbm affinity estimate (log intensity, higher = more binding, comparable within an allelic series) in assay [8]; 12.4 upbm affinity estimate (log intensity, higher = more binding, comparable within an allelic series) in assay [9]; 11.8 upbm affinity estimate (log intensity, higher = more binding, comparable within an allelic series) in assay [10]; 12.2 upbm affinity estimate (log intensity, higher = more binding, comparable within an allelic series) in [11]; 11.2 upbm affinity estimate (log intensity, higher = more binding, comparable within an allelic series) in assay [12].

Consider CATAAAAC, for which the binding signal in assay [1] is 9.89 upbm affinity estimate (log intensity, higher = more binding, comparable within an allelic series); in [2], 12.9 upbm affinity estimate (log intensity, higher = more binding, comparable within an allelic series); in assay [3], 12.6 upbm affinity estimate (log intensity, higher = more binding, comparable within an allelic series); in [4] it was 12.4 upbm affinity estimate (log intensity, higher = more binding, comparable within an allelic series); in [5], 13.1 upbm affinity estimate (log intensity, higher = more binding, comparable within an allelic series); in assay [6] it was 10.7 upbm affinity estimate (log intensity, higher = more binding, comparable within an allelic series). The binding signal in assay [7] was 13 upbm affinity estimate (log intensity, higher = more binding, comparable within an allelic series); in assay [8], 12 upbm affinity estimate (log intensity, higher = more binding, comparable within an allelic series); in assay [9] it was 11.9 upbm affinity estimate (log intensity, higher = more binding, comparable within an allelic series); in [10] it was 11.7 upbm affinity estimate (log intensity, higher = more binding, comparable within an allelic series); in assay [11] it was 12.1 upbm affinity estimate (log intensity, higher = more binding, comparable within an allelic series); in [12], 11.3 upbm affinity estimate (log intensity, higher = more binding, comparable within an allelic series).

With TCGTAAAA, the binding signal in assay [1] was 9.97 upbm affinity estimate (log intensity, higher = more binding, comparable within an allelic series); in [2], 13.1 upbm affinity estimate (log intensity, higher = more binding, comparable within an allelic series); in assay [3], 12.8 upbm affinity estimate (log intensity, higher = more binding, comparable within an allelic series); in assay [4] it was 12.6 upbm affinity estimate (log intensity, higher = more binding, comparable within an allelic series); in assay [5], 13.2 upbm affinity estimate (log intensity, higher = more binding, comparable within an allelic series); in assay [6] it was 11.1 upbm affinity estimate (log intensity, higher = more binding, comparable within an allelic series). The binding signal is 13 upbm affinity estimate (log intensity, higher = more binding, comparable within an allelic series) in assay [7]; 12.3 upbm affinity estimate (log intensity, higher = more binding, comparable within an allelic series) in assay [8]; 12.3 upbm affinity estimate (log intensity, higher = more binding, comparable within an allelic series) in assay [9]; 12.2 upbm affinity estimate (log intensity, higher = more binding, comparable within an allelic series) in assay [10]; 12 upbm affinity estimate (log intensity, higher = more binding, comparable within an allelic series) in assay [11]; 11.3 upbm affinity estimate (log intensity, higher = more binding, comparable within an allelic series) in [12].
